Abeta rescue = restores growth of yeast expressing A-beta42 peptide; Potency, µM (doses to about 46.1 µM), usual class: activators; 0.063% of 410,000 active; AID 1347071; yeast expressing A-beta42, growth rescue, OD600, 48 h; response scale: 0% DMSO, 100% iron-clioquinol control; note: nearly all actives have a fitted effect of over 55% in size
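Yeast growth medium received pinned compounds, then yeast cells expressing toxic A-beta were added; plates incubated at 30 C for 48 hr. Growth read as absorbance at 600 nm, normalized to DMSO and equimolar FeCl3 plus clioquinol controls.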
Mito fusion act = inhibitors of mitochondrial division or activators of mitochondrial fusion; Potency, µM (top dose mostly 46.1 µM), for inactives: top-dose growth rescue (activation), actives largely listed as activators; 0.23% of 320,000 active; S. cerevisiae fusion-defective mutant growth rescue, CellTiterGlo 48 h; note: % of control where 0% means no effect; nearly all actives have a fitted effect of over 45% in size
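Luminescent cell viability in 1536-well qHTS format served as the measure of rescued growth in ts fusion-mutant S. cerevisiae cultured on non-fermentable YPEG for 48 hours at 37C.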
TDP43 rescue = TDP-43 toxicity inhibition in yeast; TDP-43 expressing yeast growth rescue, BacTiter-Glo, 24 h; Potency, µM (series often up to 46.1 µM), without a hit: top-dose growth rescue (activation), usual class: activators; 1.8% of 410,000 active; AID 652104; note: % of control where 0% means no effect; nearly all actives have a fitted effect of over 50% in size
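Cell-based yeast growth screen: TDP-43 expression induced in galactose, inoculum OD600=0.02 after raffinose pregrowth to mid-log. Read-out BacTiter-Glo luminescence at 24 hr, 30 deg C; inhibition of toxicity seen as signal increase.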
aSyn yeast inh = alpha-synuclein toxicity inhibition in yeast | Yeast expressing alpha-synuclein, growth rescue, BacTiter-Glo, 24 h | Potency, µM (doses to about 46.1 µM), for the others: top-dose growth rescue (activation), usual class: activators | 0.14% of 370,000 active | AID 652106; note: % of control where 0% means no effect; nearly all actives have a fitted effect of over 65% in size
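Readout is rescue of growth in alpha-synuclein-expressing yeast, so inhibitors of toxicity appear as activators. Growth after 24 hr at 30 deg C in galactose medium is quantified by luminescence.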
FUS suppressor = rescues growth of FUS-expressing yeast; S. cerevisiae FUS-expressing, growth rescue, OD600, 24 h; Potency, µM (highest dose often 76.6 µM), hits mostly activators; 0.24% of 390,000 active;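 note: plate controls were DMSO vehicle for no effect and reference control for full effect; nearly all actives have a fitted effect of over 55% in size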
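Galactose (2%) drives FUS expression in yeast precultured in raffinose; seeding density OD 0.005. Test compounds incubated 24hr at 30C and 99% humidity before absorbance at 600 nm was measured.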
An asterisk follows results filed as active; i = inactive; ? = inconclusive; · = no result shown; [ ] = dose if it differs, or a comment. The list is not random: actives were taken first. Their share in the collection is about 2.2%. Calls come from the whole dose curve; as a rule, active = well fitted curve in the direction sought with a large enough effect; inconclusive = small, poorly fitted or top-dose-only effect, or another doubt; inactive = no such curve, though single readings can be large; an effect the other way counts as inactive or inconclusive. Potency is the fitted concentration of half-maximal effect.

SMILES | Abeta rescue | Mito fusion act | TDP43 rescue | aSyn yeast inh | FUS suppressor
NC(=S)NN=Cc1nccc2ccccc12 | ? | · | 21.4% | 20µM* | i
Cc1cccc(CNC(=O)c2ccc3c(c2)N(C)CCS3)c1 | i | 2.9% | ? | 15.2% | i
O=C(Nc1nc2ccsc2c(=O)s1)C1CCC1 | i | -4.1% | 10µM* | 6.5% | i
COc1ccc(NC(=O)CCCN2C(=O)CCn3nc(-c4cn(C)c5ccccc45)cc32)cc1 | i | · | -3.1% | · | ?
O=C(OCC(=O)c1c[nH]c2ccccc12)c1cncc(Br)c1 | i | · | 11.2µM* | -4.8%[1.84 µM] | i
CN(CC(=O)Nc1ccccc1Br)C(=O)CCSc1ccc(F)cc1 | i | 8.7% | 14.1µM* | 11.5% | i
Cc1ccc(C)c(NC(=O)CSc2nc3nccnc3c(=O)n2CCc2c[nH]c3ccccc23)c1 | i | · | 0.0% | · | ?
Cn1cnc(S(=O)(=O)N2CCCC(C(=O)NCc3ccccc3)C2)c1 (stereo not drawn) | i | · | 14.9% | · | i
Cc1nn(-c2ccc(Cl)cc2)c2nc(-c3cccnc3)cc(C(F)(F)F)c12 | i | · | 18.0% | · | i
CCCCCCCN(CCCCCCC)c1ccc(/C=C/c2ccnc3ccccc23)cc1 | · | · | · | -2.8% | ·
C=C(Cl)COc1ccc2c(C)cc(=O)oc2c1 | i | 1.8% | 10.6% | -0.2% | i
COc1cccc(C2CC(c3cccs3)=NN2C(=O)c2ccco2)c1O (stereo not drawn) | i | ? | 25.1µM* | ? | i
N#C/C(=C\c1ccc[nH]1)Sc1nc2ccccc2s1 | i | ? | 22.4µM* | 3.0% | i
O=C(Cn1cnc([N+](=O)[O-])c1)c1ccc(Cl)cc1 | i | 19.6% | 15.8µM* | 0.3% | i
COCc1nnc(NC(=O)c2cc(Cl)ccc2OC)s1 | i | 4.7% | 0.0% | -0.3% | i
O=C(O)c1ccccc1C(c1ccc(O)cc1)c1ccc(O)cc1 | i | -0.4% | -12.0% | -4.2% | i
CCOc1ccc(CCNC(=O)CCSCc2cccc(Cl)c2)cc1OCC | i | · | 22.4µM* | · | i
COc1ccc(-c2nc(C(=O)Nc3ccc(C(C)=O)cc3)nn2-c2cccc(Cl)c2)cc1 | i | · | ? | · | ?
Clc1ccc(-c2nc3ccc(Cl)cn3c2Cc2cccc(Cl)c2)cc1 | i | · | 25.1µM* | -1.2% | ?
O=C(OC1CCOC1=O)c1cc(-c2cccs2)nc2ccccc12 (stereo not drawn) | i | 20.9% | 25.1µM* | 0.2% | i
COc1ccc(-c2nc3ccccc3n2Cc2ccc(C(C)C)cc2)cc1 | i | · | 22.4µM* | 0.6% | i
O=C(c1ccc(F)cc1F)N1CCN(c2ncccn2)CC1 | i | 1.6% | -4.0% | 0.3% | i
Cc1ccc(N2C(=O)c3ccc(N)cc3C2=O)cc1C | i | 10.0% | 11.2µM* | 1.8% | i
O=C(COC(=O)c1cccnc1Cl)c1cccc(Cl)c1 | i | -6.4% | 11.2µM* | · | i
C=CCC[C@H](Cc1ccc(F)cc1)C(=O)OC[C@@H](C)NC(=O)[C@@H](CC=C)CC(=O)N[C@H](CO)Cc1ccccc1 | i | · | -1.6% | -2.5% | 25.1µM*
SMILES | Abeta rescue | Mito fusion act | TDP43 rescue | aSyn yeast inh | FUS suppressor
Cc1cccc(C(=O)O/N=C2\CCCc3ccccc32)c1 | i | 4.0% | 11.2µM* | 0.3% | i
O=C1SC(Nc2ccccc2)C(=O)N1c1ccccc1 (stereo not drawn) | · | · | · | -4.0% | ·
CC(=O)Nc1cccc(C(=O)OCC(=O)c2ccc(S(=O)(=O)N3CCCCC3)cc2)c1 | i | -4.6% | 15.7% | -8.2% | i
COc1cc(/C=N/N2CCOCC2)ccc1OCc1ccc(Cl)cc1 | i | 17.9% | 11.2µM* | -1.0% | i
CCOc1cc(C2Sc3ccccc3NC3=C2C(=O)c2ccccc23)ccc1O (stereo not drawn) | i | · | 11.2µM* | · | ?
O=C(Nc1cc(C(=O)N2CCN(c3ccccc3)CC2)ccc1Cl)c1cccs1 | i | · | 12.6µM* | -7.1% | ·
COc1cccc(NC(=O)CN(C)C(=O)c2cccc(S(=O)(=O)N3c4ccccc4CC3C)c2)c1 (stereo not drawn) | i | 5.0% | 20.2% | 3.5% | 22.4µM*
Cc1cc(C)n(-c2nc3ccccc3c(=O)n2OCc2ccc(F)cc2)n1 | i | ? | ? | 1.8% | i
O=C(CNC(=O)C(c1ccccc1)c1ccccc1)OCC(=O)c1cccc2ccccc12 | · | · | · | -5.0% | ·
COc1ccc(OC)c(Nc2nc(-c3cccs3)cs2)c1 | i | 21.3% | 15.8µM* | 7.9% | i
CC(=O)Nc1ccccc1OCc1cc(=O)n2c3c(sc2n1)CCCC3 | i | · | 9.0% | · | i
CC(=O)N1CCC(O)(c2cccc(C(F)(F)F)c2)CC1 | i | 0.8% | 0.0% | 5.1% | i
COC(=O)c1ccc(NC(=S)NC(=O)C2CCC2)cc1 | 8.91µM* | -13.5% | ? | -6.8% | i
CCCCn1cc(S(=O)(=O)c2ccc(C)c(C)c2)c(=O)c2cc(F)c(N3CCN(C)CC3)cc21 | i | · | 27.8% | · | i
O=C(COCc1cc(-c2cccs2)on1)Nc1cc(Cl)ccc1O | i | · | 6.0% | · | i
c1cncc(-c2nnc(-c3cccs3)o2)c1 | i | -0.3% | -0.8% | 1.5% | i
CC1(C)Cc2c(C#N)c(N3CCN(C(=O)c4ccccc4)CC3)nc(Cc3ccccc3)c2CO1 | i | -1.4% | 8.1% | -0.9% | i
CCC(C)c1ccc(NC(=S)NCCn2cc(Cl)cn2)cc1 (stereo not drawn) | i | 23.8% | 0.0% | 0.0% | i
CCOC(=O)C1=C(COC(=O)c2sccc2C)NC(=O)NC1C (stereo not drawn) | i | 2.8% | 2.9% | 0.5% | i
CC(=O)N1N=C(c2cccs2)CC1c1ccc(Br)cc1 (stereo not drawn) | i | -0.9% | 25.1µM* | 2.9% | i
CCCCCCCCOc1ccc(C(=O)O)cc1 | i | 12.6µM* | 15.1% | 5.8% | i
O=c1sc(Nc2ccccc2)nc2ccsc12 | i | 27.4% | 17.8µM* | 14.1% | i
CCOc1ccccc1-c1nc(-c2ccc(C)nc2OC)no1 | i | -3.2% | 20µM* | 8.8% | ?
CC(C)(C)OC(=O)N1CCC(N[C@@H](Cc2c[nH]c3ccccc23)C(=O)NCCc2c[nH]c3ccccc23)(C(=O)NC2CCCCC2)CC1 | · | · | · | · | 20µM*
O=C(C[n+]1ccncc1)c1ccc2ccccc2c1 | · | · | · | -1.1% | ·
Brc1ccc(CSc2nnc(-c3cccnc3)o2)cc1 | i | 17.7% | -2.0%[9.22 µM] | 0.9% | i
